Sampled rows, rich in hits. Any-hit rate of the full collection: about 12%.
BAZ2B inh: blocks human BAZ2B; Q9UIF8; AlphaScreen BAZ2B-H3K14Ac peptide displacement; Potency, µM (top dose mostly 114 µM), for the others: at the top dose activity change, negative = inhibition, hits mostly inhibitors; actives 4.4% (n = 360,000); further: on the % scale 0 is the no-effect control and ±100 the full control effect; nearly all actives have a fitted effect of over 60% in size
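BAZ2B 50 nM plus b-H3(5-23)K14Ac 50 nM, PBS pH 7.4/0.01% Tween-20, 30 min RT; compound added (max 110 uM), 30 min RT; streptavidin donor/Ni-chelate acceptor beads 10 ug/mL final, 20 min dark; AlphaScreen read.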
Sfp PPTase inh: blocks B. subtilis Sfp PPTase activity; Q9F4F7; Biochemical Sfp PPTase activity, qHTS; Potency, µM, inactives show largest response in the series, negative = inhibition, most hits filed as inhibitors; actives 3.5% (n = 310,000); AID 1490;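 further: the enzyme is Sfp with the accession as filed and its product quenches rhodamine fluorescence; 0% = enzyme reaction without inhibitor and -100% = no enzyme wells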
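Step 1, compound plus 15 nM Sfp-PPTase, 15 min, room temperature. Step 2, add rhodamine-CoA (5 uM) and BHQ-2-YbbR (12.5 uM). Step 3, read 525/598 nm fluorescence at 0 and 30 min.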
G9a inh: G9a (human) methyltransferase inhibition; Q96KQ7; G9a H3K9 monomethylation, AlphaScreen, 2 h; Potency, µM (series often up to 102 µM), without a hit: at the highest dose activity, negative = inhibition, actives largely listed as inhibitors; actives 8.8% (n = 350,000); AID 504332; further: on the % scale 0 is the no-effect control and ±100 the full control effect; nearly all actives have a fitted effect of over 75% in size
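G9a (20 nM) was preincubated 15 min with compound, then reacted 2 h at room temperature with 500 nM biotin-H3K9 peptide and 20 µM SAM. Monomethyl-H3K9 detected by AlphaScreen using anti-H3K9me1 antibody.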
JMJD2A Tudor: inhibitors of human JMJD2A Tudor domain; actives 4.4% (n = 390,000); AlphaScreen JMJD2A-Tudor / H3K4me3 peptide binding; Potency, µM (series often up to 114 µM), for inactives: top-dose activity change, negative = inhibition, most hits filed as inhibitors; O75164; AID 504339; further: on the % scale 0 is the no-effect control and ±100 the full control effect; nearly all actives have a fitted effect of over 50% in size
Target sequence (O75164 whole entry, looked up, the tested form may be a part): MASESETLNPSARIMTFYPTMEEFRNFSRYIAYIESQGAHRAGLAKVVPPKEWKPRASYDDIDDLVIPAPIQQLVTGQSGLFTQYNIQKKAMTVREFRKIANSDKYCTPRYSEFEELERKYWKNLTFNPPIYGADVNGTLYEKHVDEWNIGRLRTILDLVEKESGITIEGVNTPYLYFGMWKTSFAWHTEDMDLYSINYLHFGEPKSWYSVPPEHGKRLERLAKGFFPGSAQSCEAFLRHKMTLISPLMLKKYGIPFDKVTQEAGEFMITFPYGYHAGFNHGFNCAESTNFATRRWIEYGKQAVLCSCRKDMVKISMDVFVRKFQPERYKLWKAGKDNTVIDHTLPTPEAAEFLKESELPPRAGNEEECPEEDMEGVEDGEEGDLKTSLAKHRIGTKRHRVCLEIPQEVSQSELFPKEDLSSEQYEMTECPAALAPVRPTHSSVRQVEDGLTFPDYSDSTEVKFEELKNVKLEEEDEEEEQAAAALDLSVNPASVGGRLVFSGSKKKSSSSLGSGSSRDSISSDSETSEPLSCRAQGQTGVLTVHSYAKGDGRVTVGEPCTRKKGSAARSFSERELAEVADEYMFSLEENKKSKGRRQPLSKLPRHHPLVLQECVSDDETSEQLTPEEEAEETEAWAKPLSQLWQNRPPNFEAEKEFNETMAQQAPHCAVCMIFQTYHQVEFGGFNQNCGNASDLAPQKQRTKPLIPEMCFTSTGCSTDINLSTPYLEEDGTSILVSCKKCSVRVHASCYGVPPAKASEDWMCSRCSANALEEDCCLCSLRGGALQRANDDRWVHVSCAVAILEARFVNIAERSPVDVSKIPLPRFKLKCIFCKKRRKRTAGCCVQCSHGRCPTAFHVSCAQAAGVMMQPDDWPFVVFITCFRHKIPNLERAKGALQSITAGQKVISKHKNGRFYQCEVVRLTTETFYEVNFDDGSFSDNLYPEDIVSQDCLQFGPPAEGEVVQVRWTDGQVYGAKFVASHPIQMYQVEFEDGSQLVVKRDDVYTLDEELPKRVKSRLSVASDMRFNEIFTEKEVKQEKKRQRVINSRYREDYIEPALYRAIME
PLK1 PBD inh: blocks phosphopeptide binding to human PLK1 polo-box domain; Plk1 PBD binding of FITC phosphopeptide, fluorescence polarization; Potency, µM, for the others: max response, negative = inhibition, actives largely listed as inhibitors; actives 2.8% (n = 360,000); AID 720504; further: series mostly up to about 57 µM; on the % scale 0 is the no-effect control and ±100 the full control effect; nearly all actives have a fitted effect of over 65% in size
HP1b chromo inh: inhibitors of HP1-beta chromodomain binding to methylated histone tails | Potency, µM (highest dose often 114 µM), inactives show at the top dose activity change, negative = inhibition, hits mostly inhibitors | AlphaScreen HP1-beta / biotin-H3K9me3 peptide binding | P83916 | actives 0.56% (n = 390,000); further: nearly all actives have a fitted effect of over 70% in size
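AlphaScreen: HP1-beta (50 nM) preformed 30 min with biotin-H3(1-18)K9me3 peptide (50 nM) in PBS pH 7.4, 0.01% Tween-20. Compound added for 30 min at RT, then streptavidin donor/nickel chelate acceptor beads (10 ug/mL) for 30 min.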
Starred values were filed as active, the others as inactive; ? = inconclusive; . = no result given; [ ] = remark or other dose. The call rests on the fitted dose curve; in most records, active means well fitted curve in the direction sought with a large enough effect; inconclusive means small, poorly fitted or top-dose-only effect, or another doubt; inactive means no such curve, though single readings can be large; an effect the other way counts as inactive or inconclusive. Potency means the concentration at half of the fitted maximal effect.

SMILES	BAZ2B inh	Sfp PPTase inh	G9a inh	JMJD2A Tudor	PLK1 PBD inh	HP1b chromo inh
COc1cccc(OC)c1OCC(C)CNCC1CCCO1 (centres undefined)	?	-19%	?	3.5µM*	-6%	71µM*
CC(C)C(=O)Nc1ccccc1OCc1cc(=O)n2ccccc2n1	9%	.	1%[59 µM]	-10%	.	12%[57 µM]
Cn1cccc1/C=N/NC(=O)Cc1cccc2ccccc12	14µM*	-10%	?	?	-6%	-12%
Cc1cc2c(cc1C)CN(c1ccccc1)C2	-27%	-29%	7.1µM*	?	-12%	25%
O=C1CC(=O)NC(SCC(=O)Nc2ccccc2[N+](=O)[O-])=N1	40µM*	?	25µM*	35µM*	?	?
Oc1c(CN2CCOCC2)cc(COCc2ccccc2)c2cccnc12	11µM*	22%	?	25µM*	3%	6%
Cc1ccc(N2C(=O)N(CC(=O)N3CCc4ccccc43)C(=O)C2C)cc1 (centres undefined)	.	.	.	.	-4%	.
Cc1c(O)ccc(/C(Cc2ccc3ccccc3n2)=N\N)c1O	?	12%	8.9µM*	?	9%	10%
CN(C)c1ccc(C(C(=O)NCC2CCCO2)N(C(=O)c2snc(C(N)=O)c2N)c2ccccc2)cc1 (centres undefined)	-1%	2%	-10%	-6%	-3%	28%
O=C1CC(c2ccccc2)c2c(n3ncnc3[nH]c2=O)N1 (centres undefined)	-6%	.	-16%[59 µM]	-23%	.	34%
Cc1oc2ccc(OS(C)(=O)=O)cc2c1C(=O)OC(C)C	5%	21%	12%[59 µM]	?	19µM*	0%
O=C(O)CC/C(=C\c1ccc(N2CCOCC2)c([N+](=O)[O-])c1)c1nc2ccccc2s1	35µM*	17%	?	?	-18%	-11%
COc1ccc(/C=C2\N=C(C)OC2=O)cc1OC	-1%	-2%	35µM*	1%	-19%	11%
CC(=O)c1ccc(Nc2ccc3cc(S(=O)(=O)N4CCCC4)ccc3n2)cc1	2%	.	?	-25%	.	35%
COc1ccc(CN(Cc2ccccc2)C(C)=O)cc1COc1ccc(NC(C)=O)cc1	.	.	.	-18%	.	36%
CCC(CC)c1nn2c(=O)cc(COc3ccc(NC(=O)c4ccc(C)cc4)cc3)nc2s1	-2%	.	7%[59 µM]	1%	.	56%
O=C(c1ccccc1)c1ccc(OCCCN2CCCC2)cc1	?	-37%	2.5µM*	10µM*	-2%	?
COc1ccccc1N1CCN(Cc2nc(-c3cc(OC)c(OC)c(OC)c3)no2)CC1	?	.	?	-24%	.	29%
CC1CCN(CCCN2C(=O)C3C(C(=O)Nc4ccc(Cl)cc4)C4C=CC3(O4)C2C(=O)NC2CCCCC2)CC1 (centres undefined)	-3%	9%	40µM*	-15%	-10%	-11%
COc1ccc(Cl)cc1/C=C/c1ccc2cccc(O)c2n1	?	9%	-42%	-24%	-1%	37%
C=CCOc1ccc(-c2nc3c(c(=O)[nH]c(=O)n3CCCC)n2C)cc1OC	-10%	8%	17%[59 µM]	32µM*	21µM*	-29%
COc1ccc2c3c1OC1C[C@@H](O)C=C[C@@]31CCN(C)C2 (some centres undefined)	.	13%	25%[21.5 µM]	.	.	.
CCOC(=O)c1[nH]c2ccccc2c1NC(=S)Nc1ccccc1C	-38%	?	32µM*	-34%	?	-9%
Cc1sc(NC(=O)Cc2ccc3c(c2)OCO3)nc1-c1ccc2c(c1)CCN2C(=O)c1ccc(F)cc1	-10%	-10%	40µM*	?	-16%	-19%
O=S1(=O)c2cccc3cccc(c23)N1Cc1nnc(-c2ccccc2Br)o1	6%	1%	56µM*	-15%[11.4 µM]	-21%	-13%
SMILES	BAZ2B inh	Sfp PPTase inh	G9a inh	JMJD2A Tudor	PLK1 PBD inh	HP1b chromo inh
COc1ccc([N+](=O)[O-])c(S(=O)(=O)c2ccccc2)n1	-18%	?	11µM*	-26%	9.5µM*	40%
O=c1cc(CN2CCCCCCC2)c2ccccc2o1	.	.	.	.	-4%	.
CCCOc1ccc(C(=O)CCN2CCN(C(=O)OCC)CC2)cc1	-27%	-26%	10µM*	-23%	15µM*	19%
COC(=O)c1sc(NC(=O)c2cccc([N+](=O)[O-])c2)c(C(N)=O)c1C	1%	?	10µM*	-11%	27µM*	?
O=c1cc(-c2ccccc2)nc(SCc2nc(-c3cccc(C(F)(F)F)c3)no2)[nH]1	1%	.	-14%[59 µM]	-11%	.	26%[57 µM]
Cc1ccc2oc(C(=O)N3CCC(O)(c4ccccc4)CC3)c(C)c2c1	?	-2%	.	-18%	-5%	18%
CC1CC=CC2C1C(=O)N(Cc1ccccc1)C2c1ccoc1 (centres undefined)	.	-9%	.	-25%	.	4%
